Experimental data: PubChem BioAssay
Calls of active or inactive are those of the source. Unless noted, no stated cut-off is given here; in the data, active means inhibition above about 80%; inactive means the rest.

Legend:
[1] = viability rescue of complex I mutant cybrids, primary screen, cell-based, galactose medium, ATP luminescence (AID 1645843;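 active means z-score of at least 1.8 in each of two replicates, scored against plate mean and spread of sample wells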;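 further: positive z means more ATP and so rescue of galactose-driven cybrid death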); conditions: complex I mutant cybrid cells, 72 h, stronger effect = higher value
[2] = LFS_MB_P medulloblastoma growth inhibition, cell-based, chromothripsis tumors, cisplatin or BGB combos (AID 1671449); conditions: LFS_MB_P medulloblastoma cells;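 further: cells exposed for 96 hours; 0% = vehicle DMSO and 100% = killing by high DMSO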
[3] = HDN33 neuroblastoma growth inhibition, cell-based, chromothripsis tumors, cisplatin or BGB combos (AID 1671450); conditions: HDN33 neuroblastoma cells, stronger effect = higher value;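 further: cells exposed to compound for four days; 0% = vehicle DMSO and 100% = cell killing by high DMSO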
[4] = ICB984 medulloblastoma cell growth inhibition, synergistic combos for chromothripsis tumors, cisplatin or BGB combos (AID 1671451; call rule not given here;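 further: cells exposed for 96 hours before readout; 0% = vehicle DMSO and 100% = killing by high DMSO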); conditions: ICB984 medulloblastoma cells, drug combinations, stronger effect = higher value
[5] = LFS_MB_1R medulloblastoma cell growth inhibition, synergistic combos for chromothripsis tumors, cisplatin or BGB combos (AID 1671452); conditions: LFS_MB_1R medulloblastoma cells, stronger effect = higher value;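 further: cells exposed for 96 hours before readout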
[6] = HTB85 osteosarcoma cell growth inhibition, synergistic combos for chromothripsis tumors, BGB or cisplatin IC20 combos (AID 1671453); conditions: HTB85 osteosarcoma cells, drug combinations, stronger effect = higher value;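 further: cells exposed for 96 hours before readout; 0% = vehicle DMSO and 100% = high DMSO killing control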
[7] = CRL2098 osteosarcoma cell growth inhibition, synergistic combos for chromothripsis tumors, BGB or cisplatin IC20 combos (AID 1671454); conditions: CRL2098 osteosarcoma cells, drug combinations, stronger effect = higher value;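 further: cells exposed for 96 h before readout; 0% = vehicle DMSO and 100% = killing by high DMSO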
[8] = HD-MB03 medulloblastoma cell growth inhibition, synergistic combos for chromothripsis tumors, BGB or cisplatin IC20 combos (AID 1671455; in the data active means inhibition above about 83%;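 further: 0% = vehicle DMSO and 100% = high DMSO as cytotoxic control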); conditions: HD-MB03 medulloblastoma cells, stronger effect = higher value
[9] = UWB1.289 ovarian carcinoma cell growth inhibition, synergistic combos for chromothripsis tumors, BGB or cisplatin combos (AID 1671456); conditions: UWB1.289 ovarian carcinoma cells, stronger effect = higher value;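 further: cells exposed to compound for four days; 0% = vehicle DMSO and 100% = killing by high DMSO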
[10] = LFS_MB_2R medulloblastoma cell growth inhibition, synergistic combos for chromothripsis tumors, cisplatin combos (AID 1671457); conditions: LFS_MB_2R medulloblastoma cells, stronger effect = higher value;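 further: cells exposed to compound for four days before readout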
[11] = MDA-MB-436 breast carcinoma cell growth inhibition, synergistic combos for chromothripsis tumors, BGB or cisplatin combos (AID 1671458; call rule not given here;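 further: cells exposed for 96 hours; 0% = vehicle DMSO and 100% = killing by high DMSO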); conditions: MDA-MB-436 breast carcinoma growth inhibition, drug combinations, stronger effect = higher value
[12] = UWB1.289_BRCA1 ovarian cancer growth, cell-based, BGB or cisplatin combinations (AID 1671459); conditions: UWB1.289 BRCA1 ovarian carcinoma, drug combinations, stronger effect = higher value
[13] = human astrocyte viability loss, single and combined drugs, cytotoxicity control for chromothriptic childhood tumor combination screen, cell-based, BGB or cisplatin IC20 combos (AID 1671460); conditions: Human astrocytes, drug combinations, stronger effect = higher value;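 further: cells exposed to compounds for 96 hours before viability readout; 0% = vehicle and 100% = killing control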
[14] = growth inhibition of BT084 medulloblastoma cells, cell-based, ICGC_MB145, cisplatin and BGB IC40 combos (AID 1671461); conditions: drug combinations, stronger effect = higher value;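 further: cells exposed to drugs for 96 hours; 0% = vehicle DMSO and 100% = high DMSO full killing control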
[15] = growth inhibition of RCMB18 medulloblastoma cells, cell-based, cisplatin and BGB IC40 combos (AID 1671462); conditions: stronger effect = higher value;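 further: cells exposed to compound for four days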
[16] = growth inhibition of CRL1545 osteosarcoma cells, cell-based, cisplatin and BGB IC20 combos (AID 1671464); conditions: stronger effect = higher value;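 further: cells exposed to compound for 96 hours before readout; 0% = vehicle DMSO and 100% = high DMSO killing control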
[17] = measured here: combination with BGB IC40, at 0.05 µM
[18] = measured here: with BGB IC20 combination, at 0.5 µM
[19] = measured here: with cisplatin IC20 combination, at 0.5 µM
[20] = measured here: combination with cisplatin, at 0.5 µM
[21] = measured here: combination with cisplatin, at 5 µM

COCc1cn(CC2CCN(C(=O)CC3CCCCCC3)CC2)nn1
z-score [1]: -0.465 (inactive)

CON=C1CN(c2nc3c(cc2F)c(=O)c(C(=O)O)cn3C2CC2)CC1CN (centres undefined)
inhibition ([2]; at 0.5 µM, stronger effect = higher value): -25.3% (inactive)
inhibition ([2]; measured here: combination with BGB IC20, at 0.005 µM): -14.3%
inhibition ([2]; measured here: combination with BGB IC40, at 0.005 µM): -29%
inhibition [2, 17]: -34.5%
inhibition ([2]; measured here: combination with cisplatin, at 0.5 µM, stronger effect = higher value): -40.3%
inhibition ([2]; measured here: combination with cisplatin, at 5 µM, stronger effect = higher value): -32.3%
inhibition ([3]; BGB combo, at 5 µM): -16.7%
inhibition ([3]; at 0.5 µM): 7.67% (inactive)
inhibition ([3]; cisplatin combo, at 5 µM): -7.53%
inhibition [3, 18]: 8.62%
inhibition [3, 19]: 24.5%
inhibition ([3]; single agent, at 5 µM): -10.6%
inhibition ([4]; BGB IC20 combo, at 0.005 µM): -9.19%
inhibition ([4]; BGB IC40 combo, at 0.005 µM): -11.5%
inhibition ([4]; BGB IC40 combo, at 0.05 µM): -24.2%
inhibition ([4]; at 0.5 µM): -23.7% (inactive)
inhibition ([4]; cisplatin combo, at 0.05 µM): -30.6%
inhibition ([4]; cisplatin combo, at 0.5 µM): -28.8%
inhibition ([4]; cisplatin combo, at 5 µM): -12.6%
inhibition ([4]; measured here: 5 uM single agent, at 5 µM): -12.7%
inhibition ([5]; at 0.5 µM): -19.1% (inactive)
inhibition [5, 17]: -15.4%
inhibition [5, 20]: -33.2%
inhibition [5, 21]: -30.4%
inhibition ([6]; at 0.5 µM): 5.68% (inactive)
inhibition ([6]; measured here: with BGB IC20, at 0.5 µM): 30.9%
inhibition ([6]; measured here: with BGB IC20, at 5 µM): 13.1%
inhibition ([6]; measured here: with cisplatin IC20, at 0.5 µM): -15.5%
inhibition ([6]; measured here: with cisplatin IC20, at 5 µM): 2.1%
inhibition ([6]; single agent, at 5 µM): 3.62%
inhibition ([7]; at 0.5 µM): -6.34% (inactive)
inhibition ([7]; measured here: combination with BGB at IC20, at 0.5 µM): -22.3%
inhibition ([7]; measured here: combination with cisplatin at IC20, at 0.5 µM): 10.2%
inhibition ([8]; at 0.5 µM): -12.3% (inactive)
inhibition ([8]; measured here: combo with BGB at IC20, at 0.5 µM): -16.7%
inhibition ([8]; measured here: combo with cisplatin at IC20, at 0.5 µM): -12.2%
inhibition ([9]; at 0.5 µM): -4.81% (inactive)
inhibition ([9]; measured here: inhibition with BGB combination, at 0.05 µM): -8.23%
inhibition ([9]; measured here: inhibition with cisplatin combination, at 0.05 µM): -6.42%
inhibition ([10]; at 0.5 µM): -15.8% (inactive)
inhibition [10, 20]: -15.1%
inhibition [10, 21]: -25.5%
inhibition ([11]; at 0.5 µM): -11.3% (inactive)
inhibition ([11]; measured here: BGB combination, at 0.5 µM): -3.57%
inhibition ([11]; measured here: BGB combination, at 5 µM): -21.3%
inhibition ([11]; measured here: cisplatin combination, at 0.5 µM): -27.7%
inhibition ([11]; measured here: cisplatin combination, at 5 µM): -9.24%
inhibition ([12]; BGB combination, concentration series, at 5 µM): -28.4%
inhibition ([12]; at 0.5 µM): -4.07% (inactive)
inhibition ([12]; cisplatin combination, concentration series, at 5 µM): -3.27%
inhibition ([13]; at 0.5 µM): 0.97% (inactive)
inhibition ([13]; measured here: combo with BGB IC20, at 0.5 µM): 7.71%
inhibition ([13]; measured here: combo with cisplatin IC20, at 0.5 µM): 2.88%
inhibition ([14]; at 0.5 µM): -10.5% (inactive)
inhibition ([14]; cisplatin combination, at 0.5 µM): -2.65%
inhibition ([14]; cisplatin combination, at 5 µM): -140%
inhibition ([14]; measured here: BGB IC40 combination 0.05 uM, at 0.05 µM): -26.9%
inhibition ([14]; single agent, at 5 µM): -46.4%
inhibition ([15]; at 0.5 µM): -9.98% (inactive)
inhibition ([15]; cisplatin combo, at 5 µM): 24.4%
inhibition ([15]; measured here: BGB IC40 combination, at 0.05 µM): -6.9%
inhibition [15, 20]: 6.35%
inhibition ([15]; single agent, at 5 µM): -19.4%
inhibition ([16]; at 0.5 µM): -0.16% (inactive)
inhibition [16, 18]: -14.3%
inhibition [16, 19]: 5.39%
inhibition ([16]; single agent, at 0.05 µM): 4.29%
inhibition ([16]; single agent, at 5 µM): 16.8%
